In PubChem BioAssay (EPA / NIEHS):
Inconclusive results are not listed. Activity calls are given as the source filed them. The calls were made as follows, unless noted: active = hit-call score of the fitted dose curve at least 0.9, where 1 is the maximum; inactive = score below 0.9.

How the values were obtained:
[1] = target: Paired box protein Pax-6 (Homo sapiens) (UniProt P26367); test: ATG_Pax6_CIS: Attagene CIS-FACTORIAL HepG2 Assay for human Paired Box 6 (PAX6) (AID 2282956); conditions: HepG2 CIS-FACTORIAL PAX6 reporter transcription, RNA readout; actives raise or lower the signal
Summary of the method: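 Readout: reporter transcript fluorescence after RT-PCR and capillary electrophoresis. Cells: HepG2, transiently transfected with cis-regulated MRTUs. Exposure 24 h. Gain or loss of signal fitted bidirectionally relative to DMSO.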

[2] = ATG_PXRE_CIS: Attagene CIS-FACTORIAL HepG2 Assay for human Pregnane X Receptor Element (PXRE) (AID 2282957); conditions: HepG2 Attagene CIS-FACTORIAL PXRE reporter, mRNA; actives raise or lower the signal
Summary of the method: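 Endogenous transcription factor activity in HepG2 was gauged through induction of reporter mRNA driven by a cis-regulating promoter element, sampled 24 h post-treatment. Activity was fitted in both directions against DMSO negative control.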

[3] = ATG_PPRE_CIS: Attagene CIS-FACTORIAL HepG2 Assay for human Peroxisome Proliferator-activated Response Element (PPRE) (AID 2282958); conditions: HepG2 PPRE cis-element reporter, Attagene transcription factor profiling; actives raise or lower the signal
Summary of the method: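 HepG2 cells transiently transfected with multiplexed cis-element reporter units measure endogenous transcription factor activity. After 24 h compound exposure, reporter mRNA is quantified by RT-PCR, 6-FAM labeling, HpaI digestion and capillary electrophoresis; bidirectional fits are made against DMSO baseline.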

[4] = ATG_RORE_CIS: Attagene CIS-FACTORIAL HepG2 Assay for human RAR-related Orphan Receptor Element (RORE) (AID 2282959); conditions: HepG2 Attagene cis-factorial RORE reporter, mRNA; actives raise or lower the signal
Summary of the method: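 HepG2 cells transiently transfected with multiple cis-element reporter transcription units, exposed to chemical for 24 h. Reporter mRNA quantified by RT-PCR, 6-FAM primer-extension labeling, HpaI digestion and capillary electrophoresis; bidirectional fit versus DMSO baseline.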

[5] = ATG_Sox_CIS: Attagene CIS-FACTORIAL HepG2 Assay for human SRY-box transcription factor (SOX) (AID 2282960); conditions: HepG2 Attagene cis-factorial SOX reporter, mRNA; actives raise or lower the signal
Summary of the method: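 HepG2 cells transiently transfected with cis-element-driven multiple reporter transcription units, dosed 24 h; reporter mRNA measured by RT-PCR, FAM labelling, HpaI digestion and capillary electrophoresis. Bidirectional fit versus DMSO baseline.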

[6] = target: Transcription factor Sp1 (Homo sapiens) (UniProt P08047); test: ATG_Sp1_CIS: Attagene CIS-FACTORIAL HepG2 Assay for human Specificity Protein 1 (Sp1) (AID 2282961); conditions: HepG2 Sp1 cis-reporter transcription, actives raise or lower the signal
Summary of the method: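 HepG2 cells transiently transfected with multiple reporter transcription units driven by cis-regulatory elements; Sp1-responsive reporter mRNA measured 24 h after dosing by RT-PCR and capillary electrophoresis fluorescence, fitted bidirectionally against DMSO baseline.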

[7] = ATG_SREBP_CIS: Attagene CIS-FACTORIAL HepG2 Assay for human Sterol Regulatory Element Binding (SREBP) (AID 2282962); conditions: HepG2 Attagene cis-factorial SREBP reporter, mRNA; actives raise or lower the signal
Summary of the method: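 Readout: fluorescent reporter-transcript peaks resolved by capillary electrophoresis after RT-PCR. Cells were human HepG2 carrying transfected cis-promoter reporter constructs, dosed for 24 h. Gain or loss of signal was fitted against DMSO controls.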

[8] = target: Signal transducer and activator of transcription 3 (Homo sapiens) (UniProt P40763); test: ATG_STAT3_CIS: Attagene CIS-FACTORIAL HepG2 Assay for human Signal Transducer and Activator of Transcription 3 (STAT3) (AID 2282963); conditions: HepG2, Attagene cis-factorial STAT3 reporter transcription; actives raise or lower the signal
Summary of the method: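 HepG2, MRTU-transfected, 24 h dosing. RNA → RT → PCR → FAM label → HpaI → CE. Bidirectional fit vs DMSO.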

[9] = ATG_TA_CIS: Attagene CIS-FACTORIAL HepG2 Assay for human TA Basal Promoter (AID 2282964); conditions: HepG2 Attagene CIS-factorial TA basal promoter reporter; actives raise or lower the signal
Summary of the method: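 Multiplexed mRNA reporter assay, HepG2, 24 h. Reporter cDNA amplified, 6-FAM primer-extended, HpaI-cut, CE-sized; DMSO = negative control and baseline.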

[10] = ATG_TCF_b_cat_CIS: Attagene CIS-FACTORIAL HepG2 Assay for human T-Cell-Factor with beta-catenin (TCF/b-cat) (AID 2282965); conditions: HepG2 TCF/beta-catenin cis-reporter transcription, actives raise or lower the signal
Summary of the method: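 In this cis-format system, transfected HepG2 cells report endogenous transcription factor activity. Readout after 24 h exposure is reporter transcript abundance from RT-PCR and capillary electrophoresis, analysed for gain or loss of signal versus DMSO.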

[11] = ATG_TAL_CIS: Attagene CIS-FACTORIAL HepG2 Assay for human TAL Basal Promoter (AID 2282966); conditions: HepG2 Attagene cis-factorial TAL promoter reporter; actives raise or lower the signal;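 also: background control endpoint measuring basal TAL promoter reporter mRNA not a specific factor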
Summary of the method: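 Endogenous transcription-factor activity is sensed in HepG2 cells through transfected cis-promoter reporter constructs. After 24 h dosing, reporter transcripts are quantified by RT-PCR and capillary electrophoresis. Gain or loss of signal is fitted relative to DMSO.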

[12] = ATG_TGFb_CIS: Attagene CIS-FACTORIAL HepG2 Assay for human Transforming Growth Factor (TGF) (AID 2282967); conditions: HepG2 Attagene CIS TGFb reporter, mRNA transcription; actives raise or lower the signal
Summary of the method: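 Transcript-level reporter readout: HepG2 transfectants, 24 h exposure, RNA to cDNA, reporter-specific PCR, fluorescent primer extension, capillary sizing against ROX standards. Gain- or loss-of-signal relative to DMSO.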

[13] = target: X-box-binding protein 1 (Homo sapiens) (UniProt P17861); test: ATG_Xbp1_CIS: Attagene CIS-FACTORIAL HepG2 Assay for human X-box Binding Protein 1 (XBP1) (AID 2282972); conditions: HepG2 XBP1 cis-element reporter, Attagene multiplex; actives raise or lower the signal
Summary of the method: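 Read-out: fluorescent reporter mRNA fragments resolved by capillary electrophoresis after RT-PCR. Human HepG2 liver cells carried transfected cis-promoter reporter units and were exposed to chemicals for 24 hours. Gain or loss of signal fitted relative to DMSO baseline.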

[14] = target: Estrogen-related receptor gamma (Homo sapiens) (UniProt P62508); test: ATG_ERRg_TRANS: Attagene TRANS-FACTORIAL HepG2 Assay for human Estrogen-Related Receptor gamma (ERRg) (AID 2282977; active = hit-call score of the fitted dose curve at least 0.9, where 1 is the maximum;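 also: hits increase reporter signal over DMSO so potencies reflect activators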); conditions: HepG2 Attagene TRANS reporter, ERRg transactivation
Summary of the method: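 Induction of reporter transcripts through a chimeric NR-Gal4 protein is quantified in transfected human HepG2 liver cells after 24 h chemical exposure, using RT-PCR with capillary electrophoresis detection and DMSO as baseline.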

[15] = target: Estrogen receptor (Homo sapiens) (UniProt P03372); test: ATG_ERa_TRANS: Attagene TRANS-FACTORIAL HepG2 Assay for human Estrogen Receptor alpha (ERa) (AID 2282970; active = hit-call score of the fitted dose curve at least 0.9, where 1 is the maximum); conditions: HepG2 Attagene TRANS ERa GAL4 reporter, mRNA
Summary of the method: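 Transfected HepG2 cells carrying GAL4-UAS-driven reporter units were dosed for 24 hours. Total RNA was reverse-transcribed, reporter sequences PCR-amplified, FAM-labelled, HpaI-digested and resolved by capillary electrophoresis. Increases over DMSO control defined activity.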

[16] = ATG_M_19_TRANS: Attagene TRANS-FACTORIAL HepG2 Assay for M19 Transcription Factor (Internal Marker) (AID 2282974; active = hit-call score of the fitted dose curve at least 0.9, where 1 is the maximum); conditions: HepG2 Attagene TRANS-FACTORIAL M19 internal marker reporter
Summary of the method: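 HepG2 cells transiently transfected with multiple GAL4-UAS reporter transcription units were exposed to chemicals for 24 h. Reporter mRNA was read by RT-PCR, 6-FAM primer extension, HpaI digestion and capillary electrophoresis; gain of signal fitted relative to DMSO.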

[17] = ATG_VDRE_CIS: Attagene CIS-FACTORIAL HepG2 Assay for human Vitamin D Receptor Element (VDRE) (AID 2282968); conditions: HepG2 VDRE cis-reporter transcription, actives raise or lower the signal
Summary of the method: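 Steps: transfect HepG2 with multiple reporter transcription units; dose chemicals 24 h; isolate RNA; RT-PCR; label with 6-FAM primer extension; HpaI digest; capillary electrophoresis. Curves fitted both directions against DMSO.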

[18] = ATG_GAL4_TRANS: Attagene TRANS-FACTORIAL HepG2 Assay for GAL4 (Internal Marker) (AID 2282976; active = hit-call score of the fitted dose curve at least 0.9, where 1 is the maximum); conditions: HepG2 Attagene TRANS GAL4 internal marker reporter
Summary of the method: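 Fluorescence from capillary electrophoresis of labelled RT-PCR products quantifies reporter mRNA induction after 24 h dosing of HepG2 cells carrying transfected GAL4-UAS reporter transcription units. Vehicle DMSO serves as baseline.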

[19] = target: Nuclear receptor subfamily 1 group I member 3 (Homo sapiens) (UniProt Q14994); test: ATG_CAR_TRANS: Attagene TRANS-FACTORIAL HepG2 Assay for human Constitutive Androstane Receptor (CAR) (AID 2282969; active = hit-call score of the fitted dose curve at least 0.9, where 1 is the maximum;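 also: activators raise reporter mRNA above DMSO so AC50 marks induction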); conditions: HepG2 Attagene TRANS-FACTORIAL CAR reporter
Summary of the method: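 Steps: transient transfection of HepG2 with multiple GAL4-UAS reporter units; 24 h compound incubation; RNA isolation, RT-PCR, 6-FAM primer extension, HpaI digest; capillary electrophoresis. Gain-of-signal relative to DMSO negative control.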

[20] = target: Steroid hormone receptor ERR1 (Homo sapiens) (UniProt P11474); test: ATG_ERRa_TRANS: Attagene TRANS-FACTORIAL HepG2 Assay for human Estrogen-Related Receptor alpha (ERRa) (AID 2282971; active = hit-call score of the fitted dose curve at least 0.9, where 1 is the maximum); conditions: HepG2 Attagene TRANS reporter, ERRa transactivation
Summary of the method: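 HepG2 cells were transiently transfected with multiple GAL4-UAS reporter units, then dosed with compound for 24 h. Total RNA was reverse-transcribed, reporter cDNA PCR-amplified and fluorescently labelled, and fragments resolved by capillary electrophoresis; induction was compared with DMSO.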

Measured: AC50

Sequence of X-box-binding protein 1 (Homo sapiens) (P17861 whole entry, looked up, the tested form may be a part): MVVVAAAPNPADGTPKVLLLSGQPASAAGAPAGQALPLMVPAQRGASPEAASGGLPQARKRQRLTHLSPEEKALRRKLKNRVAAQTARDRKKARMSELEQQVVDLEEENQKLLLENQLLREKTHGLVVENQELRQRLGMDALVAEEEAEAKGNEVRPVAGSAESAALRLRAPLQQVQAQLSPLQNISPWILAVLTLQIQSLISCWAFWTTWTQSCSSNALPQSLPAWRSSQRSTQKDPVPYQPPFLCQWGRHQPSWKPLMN
Sequence of Paired box protein Pax-6 (Homo sapiens) (P26367 whole entry, looked up): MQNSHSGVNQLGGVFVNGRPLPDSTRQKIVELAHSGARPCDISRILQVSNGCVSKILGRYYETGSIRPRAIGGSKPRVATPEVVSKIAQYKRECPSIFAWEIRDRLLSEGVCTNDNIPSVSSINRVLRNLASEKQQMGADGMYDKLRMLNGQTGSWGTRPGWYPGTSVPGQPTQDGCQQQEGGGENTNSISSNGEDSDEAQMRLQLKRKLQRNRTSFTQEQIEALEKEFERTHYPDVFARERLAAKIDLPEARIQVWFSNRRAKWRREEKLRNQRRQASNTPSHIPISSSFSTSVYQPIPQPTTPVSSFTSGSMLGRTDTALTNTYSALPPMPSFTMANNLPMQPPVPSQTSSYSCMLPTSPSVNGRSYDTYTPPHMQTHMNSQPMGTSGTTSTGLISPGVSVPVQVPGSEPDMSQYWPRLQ
Sequence of Signal transducer and activator of transcription 3 (Homo sapiens) (P40763 whole entry, looked up): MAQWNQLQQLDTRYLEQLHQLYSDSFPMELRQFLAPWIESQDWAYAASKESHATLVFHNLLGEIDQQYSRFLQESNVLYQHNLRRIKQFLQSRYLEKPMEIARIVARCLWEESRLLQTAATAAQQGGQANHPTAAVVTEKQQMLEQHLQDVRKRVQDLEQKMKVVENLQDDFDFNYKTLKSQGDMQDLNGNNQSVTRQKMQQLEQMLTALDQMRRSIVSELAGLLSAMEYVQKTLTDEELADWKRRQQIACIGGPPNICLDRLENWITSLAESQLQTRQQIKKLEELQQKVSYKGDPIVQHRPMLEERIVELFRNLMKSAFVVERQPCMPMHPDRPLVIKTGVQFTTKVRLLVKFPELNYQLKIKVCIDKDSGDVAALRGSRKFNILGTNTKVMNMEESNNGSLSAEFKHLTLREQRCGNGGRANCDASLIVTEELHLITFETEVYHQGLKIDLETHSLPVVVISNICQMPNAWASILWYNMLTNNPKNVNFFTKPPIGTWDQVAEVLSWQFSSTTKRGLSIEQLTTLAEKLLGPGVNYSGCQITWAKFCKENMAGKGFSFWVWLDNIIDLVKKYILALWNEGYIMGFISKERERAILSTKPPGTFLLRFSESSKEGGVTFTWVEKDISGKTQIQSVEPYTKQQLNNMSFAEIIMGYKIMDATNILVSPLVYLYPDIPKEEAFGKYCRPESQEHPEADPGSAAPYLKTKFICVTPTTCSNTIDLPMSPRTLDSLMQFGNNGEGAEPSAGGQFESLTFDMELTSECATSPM
Sequence of Transcription factor Sp1 (Homo sapiens) (P08047 whole entry, looked up): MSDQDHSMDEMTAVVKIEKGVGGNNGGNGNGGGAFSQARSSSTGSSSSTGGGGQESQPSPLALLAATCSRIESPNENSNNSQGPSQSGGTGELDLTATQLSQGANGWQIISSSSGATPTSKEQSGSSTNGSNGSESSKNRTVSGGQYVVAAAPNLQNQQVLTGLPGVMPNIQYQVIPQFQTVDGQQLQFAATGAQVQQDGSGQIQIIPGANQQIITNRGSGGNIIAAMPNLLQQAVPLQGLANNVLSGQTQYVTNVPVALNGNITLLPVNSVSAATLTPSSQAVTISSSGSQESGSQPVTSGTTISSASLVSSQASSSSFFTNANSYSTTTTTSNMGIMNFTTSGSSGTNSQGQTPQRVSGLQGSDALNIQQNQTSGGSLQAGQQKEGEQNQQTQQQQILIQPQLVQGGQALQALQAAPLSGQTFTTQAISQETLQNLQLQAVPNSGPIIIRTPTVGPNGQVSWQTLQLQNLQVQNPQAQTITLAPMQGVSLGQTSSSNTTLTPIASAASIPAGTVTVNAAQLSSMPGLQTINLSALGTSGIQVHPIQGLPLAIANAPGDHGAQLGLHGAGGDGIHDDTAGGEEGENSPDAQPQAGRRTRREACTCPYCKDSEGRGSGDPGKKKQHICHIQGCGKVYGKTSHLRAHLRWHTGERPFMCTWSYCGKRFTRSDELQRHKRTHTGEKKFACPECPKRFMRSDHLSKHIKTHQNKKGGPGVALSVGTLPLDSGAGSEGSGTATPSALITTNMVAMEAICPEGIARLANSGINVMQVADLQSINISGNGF
Sequence of Estrogen receptor (Homo sapiens) (P03372 whole entry, looked up, the tested form may be a part): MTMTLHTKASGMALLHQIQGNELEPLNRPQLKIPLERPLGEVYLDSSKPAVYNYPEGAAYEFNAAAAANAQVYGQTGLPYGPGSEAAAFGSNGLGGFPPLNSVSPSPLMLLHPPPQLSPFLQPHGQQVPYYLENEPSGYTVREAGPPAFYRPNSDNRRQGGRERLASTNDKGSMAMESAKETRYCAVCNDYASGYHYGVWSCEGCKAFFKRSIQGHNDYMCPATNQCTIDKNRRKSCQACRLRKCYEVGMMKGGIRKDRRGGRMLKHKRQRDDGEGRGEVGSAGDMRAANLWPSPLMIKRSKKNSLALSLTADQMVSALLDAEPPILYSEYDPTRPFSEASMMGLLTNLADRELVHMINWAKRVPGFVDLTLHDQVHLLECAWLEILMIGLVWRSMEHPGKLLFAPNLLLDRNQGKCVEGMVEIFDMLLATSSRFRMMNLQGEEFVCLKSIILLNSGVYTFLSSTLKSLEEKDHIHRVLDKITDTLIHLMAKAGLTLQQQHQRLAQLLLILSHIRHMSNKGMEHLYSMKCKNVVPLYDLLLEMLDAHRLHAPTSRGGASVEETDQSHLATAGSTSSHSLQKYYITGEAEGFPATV
Sequence of Nuclear receptor subfamily 1 group I member 3 (Homo sapiens) (Q14994 whole entry, looked up, the tested form may be a part): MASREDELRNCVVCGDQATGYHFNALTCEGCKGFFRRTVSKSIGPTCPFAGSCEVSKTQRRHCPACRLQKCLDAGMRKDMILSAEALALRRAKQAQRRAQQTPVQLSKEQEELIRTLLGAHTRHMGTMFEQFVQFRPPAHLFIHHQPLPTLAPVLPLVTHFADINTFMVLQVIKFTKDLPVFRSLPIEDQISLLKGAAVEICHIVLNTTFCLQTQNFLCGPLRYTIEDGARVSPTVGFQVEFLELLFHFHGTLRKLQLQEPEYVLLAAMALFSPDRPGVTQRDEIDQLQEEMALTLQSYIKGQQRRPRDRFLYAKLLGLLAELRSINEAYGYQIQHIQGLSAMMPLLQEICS
Sequence of Estrogen-related receptor gamma (Homo sapiens) (P62508 whole entry, looked up, the tested form may be a part): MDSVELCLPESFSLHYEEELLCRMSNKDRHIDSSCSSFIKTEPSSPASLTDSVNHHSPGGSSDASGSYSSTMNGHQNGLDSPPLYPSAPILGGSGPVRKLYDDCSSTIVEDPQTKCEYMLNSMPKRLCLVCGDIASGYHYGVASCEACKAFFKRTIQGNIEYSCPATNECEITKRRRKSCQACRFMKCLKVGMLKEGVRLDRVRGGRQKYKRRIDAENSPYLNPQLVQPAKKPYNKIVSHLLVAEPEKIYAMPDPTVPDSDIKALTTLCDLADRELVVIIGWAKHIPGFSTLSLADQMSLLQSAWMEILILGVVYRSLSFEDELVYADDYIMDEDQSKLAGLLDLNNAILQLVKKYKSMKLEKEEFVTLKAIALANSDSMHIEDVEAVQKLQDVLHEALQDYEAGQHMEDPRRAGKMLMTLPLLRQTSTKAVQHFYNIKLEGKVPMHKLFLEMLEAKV
Sequence of Steroid hormone receptor ERR1 (Homo sapiens) (P11474 whole entry, looked up, the tested form may be a part): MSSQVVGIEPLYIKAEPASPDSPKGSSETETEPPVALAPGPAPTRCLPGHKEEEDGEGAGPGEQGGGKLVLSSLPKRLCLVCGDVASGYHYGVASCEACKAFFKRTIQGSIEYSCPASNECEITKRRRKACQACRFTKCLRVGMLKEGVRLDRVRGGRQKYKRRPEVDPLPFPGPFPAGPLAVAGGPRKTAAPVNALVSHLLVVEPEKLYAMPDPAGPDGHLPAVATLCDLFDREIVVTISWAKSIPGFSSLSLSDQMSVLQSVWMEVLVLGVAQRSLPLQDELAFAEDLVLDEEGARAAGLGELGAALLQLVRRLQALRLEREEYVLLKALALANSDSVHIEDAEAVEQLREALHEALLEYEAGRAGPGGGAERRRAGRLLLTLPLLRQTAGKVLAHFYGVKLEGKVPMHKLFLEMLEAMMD

COC=O
not listed: [15] | [16] | [17] | [18] | [19] | [20]
inactive: all other assays above

CCCCCCCC[N+](C)(CCCCCCCC)CCCCCCCC
not listed: [14] | [17] | [18] | [19] | [20]
inactive: all other assays above

C=CC(C)(CCC=C(C)C)OC(=O)C(C)C (stereo not drawn)
active: [2] 8.57 µM | [15] 38 µM
not listed: [12] | [14] | [18] | [19] | [20]
inactive: all other assays above

Cc1ccc(C2OC[C@@H]3OC(c4ccc(C)cc4)O[C@H]([C@H](O)CO)[C@@H]3O2)cc1 (stereo partly drawn)
active: [2] 12.9 µM
not listed: [14] | [15] | [16] | [19] | [20]
inactive: all other assays above

Cc1cccc(OCCOc2cccc(C)c2)c1
not listed: [14] | [16] | [17] | [18]
inactive: all other assays above

CC1=NN(c2cc(S(=O)(=O)O)ccc2Cl)C(=O)C1N=Nc1ccccc1 (stereo not drawn)
not listed: [14] | [15] | [17] | [19] | [20]
inactive: all other assays above

CCN(CCC#N)c1ccc(N=Nc2c(Cl)cc([N+](=O)[O-])cc2Cl)cc1
active: [2] 1.67 µM | [15] 4.92 µM
not listed: [16] | [17] | [18] | [19] | [20]
inactive: all other assays above

CCOC(=O)c1ccc(N(C)C)cc1
active: [2] 28.1 µM
not listed: [12] | [14] | [16] | [17] | [18] | [20]
inactive: all other assays above

CC=C1CC2C=CC1C2 (stereo not drawn)
active: [2] 3.1 µM
not listed: [12] | [14] | [15] | [18] | [19] | [20]
inactive: all other assays above
